# This is part of a sample that, as a whole, favours compounds with a hit. Of some 83,000 tested, about 20% had one in any assay.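 Single-concentration screen, 48 h exposure, 96-well plates. Endpoint: percent growth. Below 10 = active.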 The source made the active and inactive calls.
# System: HCT-116 colon
# Test: NCI-60 one-dose screen, 48 h (100 = growth as untreated, 0 = no growth, -100 = all killed)
# Conditions: 10 µM unless noted
row,Compound,growth
1,O=C(Nc1ccccc1)Oc1cccc2cccnc12,1.27% (active)
2,O=c1[nH]c(-c2ccccn2)nc2sc3c(c12)CCCCCC3,24.6% (inactive)
3,CC(=O)N(CC(O)CO)c1c(I)c(C(=O)NCCO)c(I)c(C(=O)NCC(O)CO)c1I (stereo not drawn),97% (inactive)
4,COc1ccc(-c2nc3sc(C)nn3c2-c2nc3cc(C)c(C)cc3[nH]2)cc1,97.5% (inactive)
5,O=C(C[Si](CC(=O)c1cccc(C(F)(F)F)c1)CC(=O)c1cccc(C(F)(F)F)c1)c1cccc(C(F)(F)F)c1,23.5% (inactive)
6,Cc1ccc(C2SCC(=O)N2NC(=O)c2[nH]c3ccc(F)cc3c2-c2ccccc2)cc1 (stereo not drawn),80.1% (inactive)
7,CCCCCCCCCCCCSC1=CC(=O)C=CC1=O,78.3% (inactive)
8,O=C1/C(=C/c2ccc(Oc3ccccc3)cc2)N=C(c2ccccc2)N1CCc1cccs1,57.1% (inactive)
9,COc1ccc(Nc2[nH]n(C3=Nc4ccccc4Sc4ccccc43)c(=O)c2C#N)cc1,30.6% (inactive)
10,FC(F)(F)c1cc(CNc2ncc(Br)c(Cl)n2)cc(C(F)(F)F)c1,90.2% (inactive)
11,COc1cc(CNCCCN2C(=O)c3ccc4c5c(ccc(c35)C2=O)C(=O)N(CCCNCc2cc(OC)c(OC)c(OC)c2)C4=O)cc(OC)c1OC,-61.8% (active)
12,CCCCc1ccc(C(O)(CCN2CC3CCC(CC3)C2)c2ccccc2)cc1 (stereo not drawn),77% (inactive)
13,CC(C)NCC(O)COc1ccc(CCOCC2CC2)cc1 (stereo not drawn),106% (inactive)
14,Oc1cccc(Nc2nc(-c3ccccn3)cs2)c1,97.1% (inactive)
15,O=C(O)CCN1CCN(c2cccc(Cl)c2)CC1,102% (inactive)
16,CCCCC(CCCC)(S(=O)(=O)CC)S(=O)(=O)CC,98.9% (inactive)
17,COc1ccc(/C=C2\CN(Cc3cn(CCCNc4ccnc5cc(Cl)ccc45)nn3)C/C(=C\c3ccc(OC)cc3)C2=O)cc1,44.5% (inactive)
18,Cn1c2c(cc(S(=O)(=O)c3ccccc3)c1=O)CCc1c-2cnn1-c1cccc(Cl)c1,88.2% (inactive)
19,CCOc1ccc(-c2cnnn2-c2nonc2-n2cccc2)cc1,6.67% (active)

row,Compound,growth
1,COc1ccc(-c2csc3c2-n2cccc2C3=O)cc1O,-9.12% (active)
2,O=C1OCC2=C1C(c1ccc3c(c1)OCO3)CC(=O)N2c1cccc(Cl)c1 (stereo not drawn),114% (inactive)
3,COc1cc2nc(N3CCC[C@H](NC4=CC(=O)c5ccccc5C4=O)C3)nc(N)c2cc1OC,-85.3% (active)
4,CC1SC(c2ccc(Cl)cc2)N(CCc2cccs2)C1=O (stereo not drawn),-5.82% (active)
5,C[C@@H](Oc1cc(-c2cnn(C3CC4(CNC4)C3)c2)cnc1N)c1c(Cl)ccc(F)c1Cl,16.7% (inactive)
6,Cc1nn(-c2ccccc2)c2nc3nc4c(c(N)c3c(-c3ccc(Cl)cc3)c12)CCC4,58.2% (inactive)
7,COc1ncnc2c1ncn2C/C(Br)=C(\Br)CCl,-82.3% (active)
8,CCOC(=O)C(CC(c1ccccc1)N1CCCCC1)[N+](=O)[O-] (stereo not drawn),54.8% (inactive)
9,O=c1nc(NO)[nH]c(=O)n1Cc1ccc(F)cc1,102% (inactive)
10,CCN(CC)CCCNc1ccc(C)c2sc3ccccc3c(=O)c12,17.5% (inactive)
11,Cn1cc(C(=O)NCCC(=N)N)cc1NC(=O)CN=C(N)N,92.6% (inactive)
12,Cc1cc(=O)c2c(C)ccc(C)c2[nH]1,96.3% (inactive)
13,COc1ccc(OC2=C(C#N)C(=N)N3c4ccccc4Sc4ccccc4C3N2)cc1 (stereo not drawn),103% (inactive)
14,O=c1onc(-c2ccccc2)c2ccccc12,113% (inactive)
15,O=C1C(Cl)=C(NCCCN2CCOCC2)C(=O)c2ccccc21,97.5% (inactive)
16,CCCCc1ccc(NC(=O)C(F)(F)F)cc1,106% (inactive)
17,O=C1CC(c2ccsc2)c2snc(-c3ccc(Cl)cc3)c2N1 (stereo not drawn),21.5% (inactive)
18,COc1ccc2nc(-n3nc(C)cc3C)c(-n3nc(C)cc3C)nc2c1,96% (inactive)

# System: HCC-2998 colon
# Test: as above
# Conditions: 10 µM unless noted
row,Compound,growth
1,O=c1[nH]c(-c2ccccn2)nc2sc3c(c12)CCCCCC3,53.5% (inactive)
2,COc1ccc(-c2nc3sc(C)nn3c2-c2nc3cc(C)c(C)cc3[nH]2)cc1,106% (inactive)
3,O=C(C[Si](CC(=O)c1cccc(C(F)(F)F)c1)CC(=O)c1cccc(C(F)(F)F)c1)c1cccc(C(F)(F)F)c1,83.6% (inactive)
4,Cc1ccc(C2SCC(=O)N2NC(=O)c2[nH]c3ccc(F)cc3c2-c2ccccc2)cc1 (stereo not drawn),70.2% (inactive)
5,CCCCCCCCCCCCSC1=CC(=O)C=CC1=O,94.3% (inactive)
6,O=C1/C(=C/c2ccc(Oc3ccccc3)cc2)N=C(c2ccccc2)N1CCc1cccs1,96.6% (inactive)
7,COc1ccc(Nc2[nH]n(C3=Nc4ccccc4Sc4ccccc43)c(=O)c2C#N)cc1,40.8% (inactive)
8,FC(F)(F)c1cc(CNc2ncc(Br)c(Cl)n2)cc(C(F)(F)F)c1,102% (inactive)
9,COc1cc(CNCCCN2C(=O)c3ccc4c5c(ccc(c35)C2=O)C(=O)N(CCCNCc2cc(OC)c(OC)c(OC)c2)C4=O)cc(OC)c1OC,-92.4% (active)
10,CCCCc1ccc(C(O)(CCN2CC3CCC(CC3)C2)c2ccccc2)cc1 (stereo not drawn),90.1% (inactive)
11,O=C(O)CCN1CCN(c2cccc(Cl)c2)CC1,114% (inactive)
12,CCCCC(CCCC)(S(=O)(=O)CC)S(=O)(=O)CC,111% (inactive)
13,COc1ccc(/C=C2\CN(Cc3cn(CCCNc4ccnc5cc(Cl)ccc45)nn3)C/C(=C\c3ccc(OC)cc3)C2=O)cc1,95.1% (inactive)
14,Cn1c2c(cc(S(=O)(=O)c3ccccc3)c1=O)CCc1c-2cnn1-c1cccc(Cl)c1,111% (inactive)
15,CCOc1ccc(-c2cnnn2-c2nonc2-n2cccc2)cc1,0.666% (active)
16,COc1cc2nc(N3CCC[C@H](NC4=CC(=O)c5ccccc5C4=O)C3)nc(N)c2cc1OC,92.9% (inactive)

row,Compound,growth
1,CC1SC(c2ccc(Cl)cc2)N(CCc2cccs2)C1=O (stereo not drawn),-1.78% (active)
2,C[C@@H](Oc1cc(-c2cnn(C3CC4(CNC4)C3)c2)cnc1N)c1c(Cl)ccc(F)c1Cl,57.1% (inactive)
3,Cc1nn(-c2ccccc2)c2nc3nc4c(c(N)c3c(-c3ccc(Cl)cc3)c12)CCC4,109% (inactive)
4,COc1ncnc2c1ncn2C/C(Br)=C(\Br)CCl,89.8% (inactive)
5,CCOC(=O)C(CC(c1ccccc1)N1CCCCC1)[N+](=O)[O-] (stereo not drawn),108% (inactive)
6,O=c1nc(NO)[nH]c(=O)n1Cc1ccc(F)cc1,114% (inactive)
7,CCN(CC)CCCNc1ccc(C)c2sc3ccccc3c(=O)c12,-49.2% (active)
8,Cn1cc(C(=O)NCCC(=N)N)cc1NC(=O)CN=C(N)N,88.6% (inactive)
9,Cc1cc(=O)c2c(C)ccc(C)c2[nH]1,91.2% (inactive)
10,COc1ccc(OC2=C(C#N)C(=N)N3c4ccccc4Sc4ccccc4C3N2)cc1 (stereo not drawn),95.2% (inactive)
11,O=c1onc(-c2ccccc2)c2ccccc12,98.9% (inactive)
12,O=C1C(Cl)=C(NCCCN2CCOCC2)C(=O)c2ccccc21,91.3% (inactive)
13,CCCCc1ccc(NC(=O)C(F)(F)F)cc1,106% (inactive)
14,O=C1CC(c2ccsc2)c2snc(-c3ccc(Cl)cc3)c2N1 (stereo not drawn),58.5% (inactive)
15,COc1ccc2nc(-n3nc(C)cc3C)c(-n3nc(C)cc3C)nc2c1,89.8% (inactive)
